# Measured values taken from PubChem BioAssay (NCI).
# The panel holds about 83,000 compounds, 20% with a hit somewhere; the sample as a whole holds those more often.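 Percent growth is the endpoint: 0 to 100 indicates growth inhibition (40 means 60% inhibition), 0 means no net growth, and negative values indicate cell death.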 Values without a mark were called inactive. The source made the active and inactive calls. The calls were made as follows: active = growth percent below 10; inactive = the rest.
# Tested on: KM12 colon
# Assay: NCI-60 one-dose screen, 48 h (100 = growth as untreated, 0 = no growth, -100 = all killed)
# Conditions: 10 µM unless noted
row,SMILES,growth
1,Cc1nc2cc(Nc3nc(NCCN)nc(Nc4ccc(F)cc4)n3)ccc2n1Cc1ccccc1,70.6%
2,Oc1cccc(Nc2nc(-c3ccccn3)cs2)c1,103%
3,COc1ccc(-c2c3c(N)c4c(nc3nc3c2c(C)nn3-c2ccccc2)CCCC4)cc1,89.6%
4,O=C1c2cc(S(=O)(=O)O)ccc2C(=O)c2c1cccc2[N+](=O)[O-],104%
5,COc1cc(CNCCN2C(=O)c3ccc4c5c(ccc(c35)C2=O)C(=O)N(CCNCc2cc(OC)c(OC)c(OC)c2)C4=O)cc(OC)c1OC,-92.5% (active)
6,O=C1N/C(=C\c2ccccc2)c2ncccc21,97.2%
7,FC(F)(F)c1cc(CNc2ncc(Br)c(Cl)n2)cc(C(F)(F)F)c1,105%
8,COc1ccc(OC2=C(C#N)C(=N)N3c4ccccc4Sc4ccccc4C3N2)cc1 (stereo not given),97.7%
9,COc1cc(C(=O)N(C(C)C)C2CCCCC2)cc(OC)c1OC,102%
10,COc1cc(/C=C/C(=O)C(=Cc2ccc(F)c(F)c2)C(=O)/C=C/c2ccc(O)c(OC)c2)ccc1O,1.53% (active)
11,O=C(c1ccc2ncc(-c3nc(NC4CC4)ncc3F)n2c1)N1CCOCC1,2.99% (active)
12,O=C(COc1cccc(/C=C2\COc3ccccc3C2=O)c1)c1ccccc1,31.6%
13,COc1ccc(Nc2[nH]n(C3=Nc4ccccc4Sc4ccccc43)c(=O)c2C#N)cc1,43.8%
14,O=c1oc2ccccc2cc1-c1csc(N/N=C/c2cc3ccccc3nc2Cl)n1,100%
15,COc1cc(-c2nc(Nc3nc4ccccc4[nH]3)nc(N)c2C#N)cc(OC)c1OC,36.6%
16,CSc1ccc(OC(C)=O)cc1C,101%
17,COCCOC1=C(Cl)C(=O)c2ccccc2C1=O,-41.7% (active)
18,CCN(CC)CCCNc1ccc(C)c2sc3ccccc3c(=O)c12,33.2%
19,CC[Si](CC)(CC)OC1[C@@H](O[Si](CC)(CC)CC)[C@@H](CNC(=O)NC)O[C@H]1n1cnc2c(NC(=O)Nc3ccccc3)ncnc21 (stereo not given in full),60.8%
20,CCC(C)[C@H]1O[C@]2(CC[C@@H]1C)C[C@@H]1C[C@@H](C/C=C(\C)[C@@H](OC3C[C@H](OC)C(O[C@H]4C[C@H](OC)[C@@H](O)[C@H](C)O4)[C@H](C)O3)[C@@H](C)/C=C/C=C3\CO[C@@H]4[C@H](O)C(C)=C[C@@H](C(=O)O1)[C@]34O)O2 (stereo not given in full),-11.8% (active)

row,SMILES,growth
1,COC1(OC)C2(Cl)C=C(c3ccccc3)C1(Cl)C(Cl)=C2Cl (stereo not given),109%
2,CSc1nnc(-c2sc3nnc(-c4ccccc4)c(-c4ccccc4)c3c2O)o1,72.9%
3,COc1ccc(OC)c2ncccc12,99.6%
4,O=c1nc(NO)[nH]c(=O)n1Cc1ccccc1,105%
5,C(=C\c1ccccc1)/CN1CCN(C(c2ccccc2)c2ccccc2)CC1,104%
6,Cc1nn2c(-c3nc4ccc(Cl)cc4[nH]3)c(-c3ccc(F)cc3)nc2s1,89.4%
7,O=C1/C(=C/c2ccc(F)cc2)CN(Cc2cn(CCNc3ccnc4cc(Cl)ccc34)nn2)C/C1=C\c1ccc(F)cc1,-71.4% (active)
8,CCCN1CCN(c2ccc3nc(-c4ccc5nc(-c6ccc(C(F)(F)F)cc6)[nH]c5c4)[nH]c3c2)CC1,-86.4% (active)
9,Cc1nc2cc(Nc3nc(Nc4ccc(F)cc4)nc(-c4cccs4)n3)ccc2n1Cc1ccccc1,25.2%
10,Cc1ccc(N=c2nc3sc4c(C)ccc(C)c4n3c(N)c2C#N)cc1,97.7%
11,CCC12CCC3c4ccc(O)cc4CCC3C1CC(O)C2O (stereo not given),53.5%
12,Clc1ccccc1Nc1ccc2nnc(-c3ccncc3)n2n1,101%
13,Cc1ccc2nc(NC(=O)CSC(=S)N3CCN(C)CC3)sc2c1,111%
14,COc1ccc(Sc2ccc3[nH]c(=O)nc(N)c3c2)cc1,108%
15,COc1ccc(C2OCC(C)(C)CO2)cc1OC,112%
16,CN1CCc2c(c3ccccc3c3ccccc23)C1,39.1%
17,CN1CCN(C(=O)OCCOCCOC(=O)N2CCN(C)CC2)CC1,104%
18,CC1SC(c2ccc(Cl)cc2)N(CCc2cccs2)C1=O (stereo not given),-12% (active)
19,NS(=O)(=O)c1cc(Br)c2c(c1)S(=O)(=O)NCN2,96.9%
20,O=C1C(OCCOc2ccccc2)=C(OCCOc2ccccc2)C(=O)c2ccccc21,57.8%
